ChEMBL document CHEMBL3433997, “St. Jude Leishmania screening dataset” (2016)

molecular target: Glucose transporter (Leishmania mexicana) (UniProt O61059); assay: ST_JUDE_LEISH: Cytotoxicity at 2uM final concentration against transgenic Leishmania Mexicana promastigotes LmGT2 that are glucose transport deficient and complemented with the L. Mexicana glucose transporter 2. Activity is measured by DNA content using SYBR green in vitro; assay type: functional

| Structure (SMILES) | inhibition [%] |
| --- | --- |
| CCNc1cc(C)nc(Nc2ccc(NC(=O)Cc3ccc(OC)cc3)cc2)n1 | 4.74 |
| CC1CCc2c(C(=O)Nc3c(F)cc(F)cc3Br)csc2C1 (centres undefined) | -0.61 |
| CCN(CC)CCN(Cc1ccc(-c2ccc(Cl)cc2)cc1)C(=O)Cn1c(CCc2cccc(F)c2F)nc(=O)c2ccccc21 | -1.69 |
| N=C(N)NC(=O)Nc1cc(Cl)c(Br)c(Cl)c1 | 2.88 |
| CCCCSc1c(CNCCCCCCNCc2ccc3ccccc3c2SCCCC)ccc2ccccc12 | 0.58 |
| CC(C)CNCc1cccc(-c2ccc(CNc3ccc4ncccc4c3)cc2)c1 | -0.62 |
| Cc1cc(Br)c(OCCCON2C(=N)N=C(N)NC2(C)C)c(Br)c1 | 1.2 |
| CN1CCN(CC(=O)Nc2ccc(-c3cccc(-c4nc5cc(C(F)(F)F)ccc5[nH]4)c3)cc2)CC1 | -1.43 |
| CCN1CCN(c2cc(C)c3cc(NC(=O)c4cncc(Br)c4)ccc3n2)CC1 | -2.43 |
| COCCNC(=O)c1ccc(OC2CCN(Cc3ccc(F)c(F)c3)CC2)c(Cl)c1 | -2.21 |
| CCNc1cc(C(=O)N[C@@H](Cc2ccccc2)[C@H](O)CNC2CC3CCC2C3)cc(N2CCCCS2(=O)=O)c1 (some centres undefined) | -3.22 |
| Cc1nnnn1-c1ccc(C(=O)N2CCC3(CC2)CN(Cc2ccc(Cl)c(Cl)c2)C(=O)O3)cc1 | 6.87 |
| CC(C)(C(=O)Nc1ccc(N2CCC3(CCCN(CC4CC4)C3)CC2)c(Cl)c1)c1cccc(C(F)(F)F)c1 | 1.72 |
| CN(C)CCc1coc2ccc(C(=O)Nc3ccc(-c4ccc(O)cc4)cc3)cc12 | 2.77 |
| O=C(NC1CC1)c1ccc(N2CCC(COc3cccc(F)c3)CC2)nc1 | 6.94 |
| Cc1ccc(OCCCON2C(=N)N=C(N)NC2(C)C)cc1C | 1.46 |
| COc1ccc(C(=O)CCC(=O)N(Cc2ccc(-c3ccc(CNCc4cccnc4)cn3)cc2)C2CCN(Cc3ccccc3)CC2)cc1F | 3.53 |
| CN1CCN(c2cc(NC(=O)Nc3cccc(Cl)c3Cl)ccc2Cl)CC1 | -2.68 |
| Cc1c(CNCCCNc2cc(=O)c3ccccc3[nH]2)sc(-c2ccco2)c1Br | 13.9 |
| COc1ccccc1N1CCN(CCCCNC(=O)c2ccc(NC(=O)c3ccc(C(F)(F)F)cc3)cc2)CC1 | -0.69 |

| Structure (SMILES) | inhibition [%] |
| --- | --- |
| Cc1cccc2nc(-c3cccc(-c4cccc(NC(=O)Nc5cccc(C#N)c5)c4)c3)[nH]c12 | 10.3 |
| O=C(NC1CCCC1)c1ccc(N2CCC(NCc3cccc(C(F)(F)F)c3)CC2)cc1 | 0.59 |
| CC(=O)Nc1cc(C(=O)Nc2cccc(-c3csc(-c4nc5ccccc5[nH]4)c3)c2)ccc1C | 9.18 |
| COc1ccc(CC(Cc2ccc(OC)cc2)NCC(O)c2cccc(Cl)c2)cc1 (centres undefined) | 1.6 |
| N#Cc1ccc2c(c1)CCN(CCC1CCC(NC(=O)c3cc4ccccc4[nH]3)CC1)CC2 (centres undefined) | 6.21 |
| N#Cc1cccc(C(O)CN(Cc2ccccc2)Cc2ccccc2)c1 (centres undefined) | 2.04 |
| O=C(NCc1ccccc1)Nc1ccc(-c2cccc(-c3nc4cc(C(F)(F)F)ccc4[nH]3)c2)cc1 | -1.23 |
| O=C(/C=C/c1ccc(Cl)c(Cl)c1)NCCCCCN1CCCC(C(=O)Nc2ccc(Cl)c(Cl)c2)C1 (centres undefined) | -0.96 |
| O=C(Nc1ccc2c(c1)CCN(C1CCC1)CC2)c1ccc(-n2ccnc2)cn1 | 2.28 |
| COc1ccc(C2CC(c3cccs3)=NN2C(=O)COc2cccc3c2CCCC3O)cc1OC (centres undefined) | 4.14 |
| O=C(Nc1cccc(-c2csc(NC(=O)c3ccc4ccccc4c3)n2)c1)c1ccc2ccccc2c1 | 0.66 |
| COc1ccc(CCCc2nc(N)nc(N)c2-c2ccc(Cl)cc2)cc1 | 3.75 |
| Cc1cccc2nc(-c3cccc(-c4cccc(NC(=O)Nc5ccc(Cl)cc5)c4)c3)[nH]c12 | -1.91 |
| CCN1C(=O)N(CCC(C)C)C2(CCN(Cc3ccc(OC)cc3O)CC2)C1=O | 3 |
| CN1CCN(CCNc2c3ccccc3nc3c2ccc2ccccc23)CC1 | 81.5 |
| Cc1cc(=NN=Cc2cccc(Cl)c2)c2ccc(F)cc2[nH]1 | 1.04 |
| CN1CCCC1CNS(=O)(=O)c1ccc(C(=O)NCC2CC2)cc1 (centres undefined) | 1.36 |
| COc1ccc(NC(=O)N2CCCN(CCCCCNC(=O)/C=C/c3ccc(C(F)(F)F)cc3)CC2)cc1Cl | 2.8 |
| COc1ccc(CNCc2ccc(-c3cccc(-c4nc5cccc(C)c5[nH]4)c3)cc2)cc1 | 0.41 |
